In the library only some 3.1% were active in any assay of this set; here they are far more common.
p53null 32C tox: qHTS Screen for Compounds that Selectively Target Cancer Cells with p53 Mutations: Cytotoxicity of p53 Null Cells at the Permissive Temperature; Potency, µM (doses to about 46.1 µM), most hits filed as cytotoxic; H1299-neo p53 null cells, ATP luminescence, 24 h, 32C; 55,000 tested, 0.62% active; also: nearly all actives have a fitted effect of over 55% in size
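ATP-content luminescence in p53-null H1299-neo cells after 24 h compound exposure (up to 46 uM) at 32C permissive temperature; 0% and 100% killing set by DMSO and 100 uM tamoxifen; Hill-equation AC50.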
p53null 39C kill: qHTS Screen for Compounds that Selectively Target Cancer Cells with p53 Mutations: Cytotoxicity of p53 Null Cells at the Nonpermissive Temperature | H1299 p53-null (neo) cells, 39C, ATPlite viability, 24 h | Potency, µM (highest dose often 46.1 µM), hits mostly cytotoxic | 55,000 tested, 0.97% active | AID 904, 2007; also: nearly all actives have a fitted effect of over 50% in size
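Temperature-shift cytotoxicity format: compound titrations on p53-null or A138V-expressing H1299 cells held 24 hr at 39C, cell ATP then measured, AC50 from Hill model.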
pS6 MEF inh: Acumen qHTS Assay for Inhibitors of the mTORC1 Signaling Pathway in MEF (Tsc2-/-, p53-/-) Cells: Sytravon. 44,000 tested, 0.78% active. Potency, µM (series often up to 38.3 µM), most hits filed as inhibitors. Tsc2-/- p53-/- MEF, phospho-rpS6 immunofluorescence/PI, 24 h; also: nearly all actives have a fitted effect of over 50% in size
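Compounds act on Tsc2-/-, p53-/- fibroblasts carrying an empty vector for 24 h before fixation and dual staining for phospho-S6 and DNA (propidium iodide). Values are percentages of cells above a rapamycin-defined pS6/PI threshold.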
S16 F2sN tox: Cell viability qHTS assay in S16 Pmp22-F2sN cells; S16 Pmp22-F2sN Schwann cells viability, CellTiter-Glo, 24 h; Potency, µM (highest dose often 57.5 µM), actives largely listed as cytotoxic; 43,000 tested, 0.48% active; also: nearly all actives have a fitted effect of over 65% in size
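Used to flag compounds lowering reporter output through toxicity, this quantitative HTS measures ATP-based CellTiter-Glo luminescence in S16 Pmp22-F2sN Schwann cells after 24 h compound exposure at 37C.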
PMP22 txn: Cell-based coincidence reporter assay to measure PMP22 gene transcription in S16 Pmp22-F2sN cells - Primary screen; Potency, µM (doses to about 57.5 µM), usual class: inhibitors; S16 Pmp22-F2sN Schwann cells (luciferase reporters placed in the Pmp22 gene), FLuc/NLuc coincidence luminescence, 24 h; 43,000 tested, 2% active; AID 1508649, 2021; active = clear falling dose curves in both reporters; inconclusive = both reporters move, but less clearly or upward; inactive = either reporter flat; the % is the NLuc reporter signal
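Schwann cells carrying the coincidence reporter were exposed to library compounds for 24 h at 37C, then lysed and read for FLuc and, after quenching, NLuc luminescence on a CCD imager.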
SKOV3 invasion: Primary qHTS assay for Inhibitors of ovarian cancer metastasis using an organotypic tumor microenvironment (TME) model | 46,000 tested, 0.1% active | AID 1963576, 2024 | SKOV3ip1-GFP adhesion/invasion on 3D omental model, fluorescence | Potency, µM (doses to about 45.8 µM), usual class: inhibitors; also: nearly all actives have a fitted effect of over 65% in size
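qHTS, 4-pt dose (0.36-46 umol/L); SKOV3ip1-GFP, 1,200 cells/well, no FBS; primary omental fibroblast/mesothelial co-culture 48 h pre-grown; 2 h RT + 16 h 37 C; PBS wash, 4% PFA; GFP count 488/509 nm.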
NLuc sat counter: Biochemical NLuc saturation counterscreen for small molecule modulators of PMP22 gene expression - Nano-Glo assay; shares compounds with PMP22 txn; Secreted NLuc enzyme (filtered S16 cell medium), Nano-Glo luminescence; AID 1508638, 2021; 690 tested, 4% active; Potency, µM (top dose mostly 57.5 µM), hits mostly inhibitors
NLuc Km ctr: Biochemical coelenterazine-based NLuc counterscreen for small molecule modulators of PMP22 gene expression - Km assay; secreted NLuc enzyme, coelenterazine luminescence, Km conditions; Potency, µM (titrated, usually from 57.5 µM), most hits filed as inhibitors; 690 tested, 5% active; shares compounds with PMP22 txn
FLuc counter: Biochemical FLuc counterscreen for small molecule modulators of PMP22 gene expression; shares compounds with PMP22 txn; 690 tested, under 10 active; purified P. pyralis FLuc, luminescence, 10 min; Potency, µM (highest dose often 57.5 µM), most hits filed as inhibitors
Target sequence (P08659 whole entry, looked up): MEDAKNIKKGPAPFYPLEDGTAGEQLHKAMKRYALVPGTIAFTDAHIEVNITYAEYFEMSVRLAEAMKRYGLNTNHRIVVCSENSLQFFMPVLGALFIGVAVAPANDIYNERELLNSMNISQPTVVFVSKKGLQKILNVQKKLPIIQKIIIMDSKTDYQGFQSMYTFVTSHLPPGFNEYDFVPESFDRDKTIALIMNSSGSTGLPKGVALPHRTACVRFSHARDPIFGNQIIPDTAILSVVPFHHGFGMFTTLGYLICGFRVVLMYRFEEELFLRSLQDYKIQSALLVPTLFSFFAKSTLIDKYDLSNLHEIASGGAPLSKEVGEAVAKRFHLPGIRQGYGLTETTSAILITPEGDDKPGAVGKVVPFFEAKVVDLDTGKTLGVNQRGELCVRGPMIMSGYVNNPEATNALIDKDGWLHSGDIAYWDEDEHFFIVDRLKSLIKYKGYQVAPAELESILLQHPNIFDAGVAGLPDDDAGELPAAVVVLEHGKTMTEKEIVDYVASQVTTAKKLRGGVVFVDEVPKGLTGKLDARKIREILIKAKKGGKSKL
S16 F2sN tox cnf: Cell viability qHTS assay in S16 Pmp22-F2sN cells - Confirmatory screen. shares compounds with PMP22 txn. S16 Schwann cells viability, CellTiter-Glo ATP luminescence, 24 h. Potency, µM (top dose mostly 57.5 µM), hits mostly cytotoxic. 690 tested, 7% active
PMP22 txn cnf: Cell-based coincidence reporter assay to measure PMP22 gene transcription in S16 Pmp22-F2sN cells - Confirmatory screen; Potency, µM (top dose mostly 57.5 µM), actives largely listed as inhibitors; shares compounds with PMP22 txn; 690 tested, 22% active; S16 Schwann cells Pmp22-F2sN, dual luciferase, 24 h; AID 1508646, 2021; active = clear falling dose curves in both reporters; inconclusive = both reporters move, but less clearly or upward; inactive = either reporter flat; the % is the FLuc reporter signal
Large screens that a line does not name were inactive (follow-up assays come after a bar, where shown). Unless noted, calls follow the shape of the dose curve; as a rule, active = well fitted curve in the direction sought with a large enough effect; inconclusive = small, poorly fitted or top-dose-only effect, or another doubt; inactive = no such curve, though single readings can be large; an effect the other way counts as inactive or inconclusive.

CC1=C2C[C@@H]3[C@@H](CC=C4C[C@@H](O)CC[C@@]43C)[C@@H]2CC[C@]12O[C@H]1C[C@H](C)CN[C@H]1[C@H]2C	none (no result: p53null 32C tox, p53null 39C kill, pS6 MEF inh, S16 F2sN tox, PMP22 txn)
CC(C)[C@]12O[C@@H]1[C@@H]1O[C@]13[C@]1(O[C@H]1C[C@@H]1C4=C(CC[C@@]13C)C(=O)OC4)[C@H]2O	none (no result: p53null 32C tox, p53null 39C kill, pS6 MEF inh, S16 F2sN tox, PMP22 txn)
CCOC(=O)c1ccc(N2C(=O)c3n[nH]c(-c4cccs4)c3C2c2ccc(Cl)cc2Cl)cc1 (stereo not drawn)	p53null 32C tox inconclusive, p53null 39C kill 17.8µM, pS6 MEF inh inconclusive, S16 F2sN tox inconclusive, PMP22 txn inconclusive
CCOP(=O)(OCC)C(C)NC(=O)N(CCCl)N=O (stereo not drawn)	none (no result: p53null 32C tox, p53null 39C kill, pS6 MEF inh, S16 F2sN tox, PMP22 txn)
CC(C)(O)C=CC(=O)[C@](C)(O)[C@H]1[C@H](O)C[C@]2(C)[C@@H]3CC=C4[C@@H](C=C(O)C(=O)C4(C)C)[C@]3(C)C(=O)C[C@@]12C	SKOV3 invasion 1.05µM (no result: p53null 32C tox, p53null 39C kill, pS6 MEF inh, S16 F2sN tox, PMP22 txn)
COc1ccc(NC(=O)CCc2nc(C3=CCN(Cc4cccc(Cl)c4)CC3)no2)cc1OC	none
CCCCNC(=O)c1cc(-c2cccnc2)nc2ccc(S(=O)(=O)NCCCC)cc12	pS6 MEF inh inconclusive, S16 F2sN tox 25.1µM, PMP22 txn inconclusive
CCOC(=O)c1ccc(N2C(=O)c3n[nH]c(-c4cccs4)c3C2c2ccc(C(C)(C)C)cc2)cc1 (stereo not drawn)	p53null 39C kill inconclusive, PMP22 txn inconclusive
N#C[C@H](O[C@@H]1O[C@H](CO[C@@H]2O[C@H](CO)[C@H](O)[C@H](O)[C@H]2O)[C@H](O)[C@H](O)[C@H]1O)c1ccccc1	none (no result: p53null 32C tox, p53null 39C kill, pS6 MEF inh, S16 F2sN tox, PMP22 txn)
COC[C@H]1OC(=O)c2coc3c2[C@@]1(C)C1=C(C3=O)[C@@H]2CC[C@H](O)[C@@]2(C)C[C@@H]1OC(C)=O	none (no result: p53null 32C tox, p53null 39C kill, pS6 MEF inh, S16 F2sN tox, PMP22 txn)
Cc1c(N)nc([C@H](CC(N)=O)NC[C@@H](N)C(N)=O)nc1C(=O)N[C@H](C(=O)N[C@@H](C)[C@H](O)[C@@H](C)C(=O)N[C@@H](C(=O)NCCc1nc(-c2nc(C(=O)NCCC[S+](C)C)cs2)cs1)[C@@H](C)O)C(O[C@H]1O[C@H](CO)[C@H](O)[C@@H](O)[C@@H]1O[C@H]1O[C@H](CO)[C@@H](O)[C@H](OC(N)=O)[C@H]1O)c1cnc[nH]1 (stereo partly drawn)	none (no result: p53null 32C tox, p53null 39C kill, pS6 MEF inh, S16 F2sN tox, PMP22 txn)
Cc1ccc2oc(=O)c(-c3nc4ccc(C)cc4[nH]3)cc2c1	p53null 39C kill 20µM
CCCCNc1ccncc1S(=O)(=O)NC(=O)NC(C)C	none (no result: pS6 MEF inh, S16 F2sN tox, PMP22 txn, SKOV3 invasion)
COc1ccc(C(=O)Nc2ccc(Cl)cc2C(=O)c2ccccc2)c(OC)c1	none
COc1ccc(CN2CCN(c3ncnc4sc5c(c34)CCCC5)CC2)cc1F	S16 F2sN tox inconclusive, PMP22 txn 5.32µM | NLuc sat counter inactive | NLuc Km ctr inactive | FLuc counter inactive | S16 F2sN tox cnf inactive | PMP22 txn cnf inconclusive
C[C@@H]1CC[C@H]2[C@@H](C)C(=O)O[C@@H]3O[C@@]4(C)CC[C@H]1[C@]32OO4	none (no result: p53null 32C tox, p53null 39C kill, pS6 MEF inh, S16 F2sN tox, PMP22 txn)
COc1ccc(NC(=O)CCn2cnc3onc(-c4ccc(F)cc4)c3c2=O)cc1OC	pS6 MEF inh inconclusive, S16 F2sN tox inconclusive, PMP22 txn 11.3µM
CC1=C(O)C(=O)C=C2C1=CC=C1[C@@]2(C)CC[C@@]2(C)[C@@H]3C[C@](C)(C(=O)O)CC[C@]3(C)CC[C@]12C	SKOV3 invasion 4.18µM (no result: p53null 32C tox, p53null 39C kill, pS6 MEF inh, S16 F2sN tox, PMP22 txn)
CCOc1ccc(N(C(C)C(=O)Nc2cc(Cl)ccc2OC)S(C)(=O)=O)cc1 (stereo not drawn)	pS6 MEF inh 7.36µM, S16 F2sN tox inconclusive, PMP22 txn inconclusive, SKOV3 invasion inconclusive
Cc1cccn2c(=O)cc(COc3cccc(NC(=O)COc4ccc(F)cc4)c3)nc12	p53null 32C tox 12.6µM, p53null 39C kill 12.6µM, S16 F2sN tox inconclusive, PMP22 txn inconclusive
COc1ccc2nc(N3CCN(C(=O)CS(=O)(=O)c4ccc(C)cc4)CC3)sc2c1	p53null 32C tox 10µM, S16 F2sN tox inconclusive, PMP22 txn inconclusive
O=C(NCCSc1c(-c2ccc(F)cc2)[nH]c2ccccc12)c1ccc(S(=O)(=O)N2CCOCC2)cc1	pS6 MEF inh 14.7µM, S16 F2sN tox inconclusive, PMP22 txn inconclusive, SKOV3 invasion inconclusive
C[C@@H]1[C@@H](C(=O)C[C@H]2O[C@@H]3O[C@]4(C)CC[C@@H]5[C@H](C)CC[C@@H]([C@H]2C)[C@@]35OO4)O[C@@H]2O[C@]3(C)CC[C@H]4[C@H](C)CC[C@@H]1[C@@]24OO3	none (no result: p53null 32C tox, p53null 39C kill, pS6 MEF inh, S16 F2sN tox, PMP22 txn)

From PubChem
